Measurements from the supplement of paper PMC6897291.

Columns and labels:
[1] = tested on: U-2932; assay: growth inhibition by drug alone (1 - RLU/untreated control) (fraction); higher = stronger inhibition; settings: 177Lu-lilotomab satetraxetan 0 ug/ml
How it was run: (§1)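 A radiolabelled anti-CD37 antibody conjugate (~600 MBq/mg) was applied for 18 h at 0.5 µg/ml to RIVA and 1 µg/ml to U-2932 cells, with untreated cells run alongside. All cells were washed and seeded at 3,000 cells/well onto library-printed plates at 10/100 nM (RIVA) or 10/1,000 nM (U-2932). Growth inhibition was based on RealTime-Glo luminescence compared with untreated no-drug wells. Daily reads began on day 3 after 1 h at 37°C, with each value being 1 − RLU/mean of the 48 such wells on that plate.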

[2] = tested on: RIVA; assay: as above; settings: 177Lu-lilotomab satetraxetan 0 ug/ml
How it was run: as §1

[3] = tested on: U-2932; assay: growth inhibition by drug plus 177Lu-lilotomab satetraxetan (1 - RLU/untreated control) (fraction); higher = stronger inhibition; settings: 177Lu-lilotomab satetraxetan 1 ug/ml
How it was run: as §1

[4] = tested on: RIVA; assay: as above; settings: 177Lu-lilotomab satetraxetan 0.5 ug/ml
How it was run: as §1

| Structure (SMILES) | growth inhibition by drug alone ([1]; 10 nM, time (day): 3) | growth inhibition by drug alone ([1]; 10 nM, time (day): 4) | growth inhibition by drug alone ([1]; 10 nM, time (day): 5) | growth inhibition by drug alone ([1]; 10 nM, time (day): 6) | growth inhibition by drug alone ([1]; 1000 nM, time (day): 3) | growth inhibition by drug alone ([1]; 1000 nM, time (day): 4) | growth inhibition by drug alone ([1]; 1000 nM, time (day): 5) | growth inhibition by drug alone ([1]; 1000 nM, time (day): 6) | growth inhibition by drug alone ([2]; 10 nM, time (day): 3) | growth inhibition by drug alone ([2]; 10 nM, time (day): 4) | growth inhibition by drug alone ([2]; 10 nM, time (day): 5) | growth inhibition by drug alone ([2]; 10 nM, time (day): 6) | growth inhibition by drug alone ([2]; 100 nM, time (day): 3) | growth inhibition by drug alone ([2]; 100 nM, time (day): 4) | growth inhibition by drug alone ([2]; 100 nM, time (day): 5) | growth inhibition by drug alone ([2]; 100 nM, time (day): 6) | growth inhibition by drug plus 177Lu-lilotomab satetraxetan ([3]; 10 nM, time (day): 3) | growth inhibition by drug plus 177Lu-lilotomab satetraxetan ([3]; 10 nM, time (day): 4) | growth inhibition by drug plus 177Lu-lilotomab satetraxetan ([3]; 10 nM, time (day): 5) | growth inhibition by drug plus 177Lu-lilotomab satetraxetan ([3]; 10 nM, time (day): 6) | growth inhibition by drug plus 177Lu-lilotomab satetraxetan ([3]; 1000 nM, time (day): 3) | growth inhibition by drug plus 177Lu-lilotomab satetraxetan ([3]; 1000 nM, time (day): 4) | growth inhibition by drug plus 177Lu-lilotomab satetraxetan ([3]; 1000 nM, time (day): 5) | growth inhibition by drug plus 177Lu-lilotomab satetraxetan ([3]; 1000 nM, time (day): 6) | growth inhibition by drug plus 177Lu-lilotomab satetraxetan ([4]; 10 nM, time (day): 3) | growth inhibition by drug plus 177Lu-lilotomab satetraxetan ([4]; 10 nM, time (day): 4) | growth inhibition by drug plus 177Lu-lilotomab satetraxetan ([4]; 10 nM, time (day): 5) | growth inhibition by drug plus 177Lu-lilotomab satetraxetan ([4]; 10 nM, time (day): 6) | growth inhibition by drug plus 177Lu-lilotomab satetraxetan ([4]; 100 nM, time (day): 3) | growth inhibition by drug plus 177Lu-lilotomab satetraxetan ([4]; 100 nM, time (day): 4) | growth inhibition by drug plus 177Lu-lilotomab satetraxetan ([4]; 100 nM, time (day): 5) | growth inhibition by drug plus 177Lu-lilotomab satetraxetan ([4]; 100 nM, time (day): 6) |
| --- | --- | --- | --- | --- | --- | --- | --- | --- | --- | --- | --- | --- | --- | --- | --- | --- | --- | --- | --- | --- | --- | --- | --- | --- | --- | --- | --- | --- | --- | --- | --- | --- |
| FC(F)c1nc2ccccc2n1-c1nc(N2CCOCC2)nc(N2CCOCC2)n1 | 0.143 | 0.0834 | 0.0466 | 0.0263 | 0.437 | 0.399 | 0.349 | 0.367 | 0.208 | 0.164 | 0.161 | 0.106 | 0.823 | 0.782 | 0.766 | 0.718 | 0.0955 | 0.119 | 0.149 | 0.22 | 0.282 | 0.348 | 0.331 | 0.393 | – | – | – | – | – | – | – | – |
| CCC(CC)CC1(C(=O)Nc2ccccc2SC(=O)C(C)C)CCCCC1 | 0.0325 | 0.00234 | 0.00914 | 0.0506 | -0.0537 | -0.0604 | -0.0741 | -0.00871 | -0.0908 | -0.101 | -0.128 | -0.174 | -0.0374 | -0.15 | -0.166 | -0.178 | 0.00638 | 0.0745 | 0.111 | 0.2 | -0.0639 | -0.00533 | 0.0344 | 0.206 | – | – | – | – | – | – | – | – |
| O=c1[nH]cc(F)c(=O)[nH]1 [Adrucil (Fluorouracil)] | 0.0617 | 0.0194 | 0.0184 | -0.211 | 0.0564 | 0.0179 | 0.00587 | -0.153 | -0.0691 | -0.144 | -0.384 | -0.72 | -0.6 | -0.481 | -0.493 | -0.619 | -0.0549 | 0.00352 | 0.0517 | 0.0335 | 0.0514 | 0.0854 | 0.184 | 0.275 | – | – | – | – | – | – | – | – |
| COc1c(C)c2c(c(O)c1C/C=C(\C)CCC(=O)OCCN1CCOCC1)C(=O)OC2 [Mycophenolate mofetil (CellCept)] | – | – | – | – | – | – | – | – | 0.15 | 0.0186 | -0.0505 | -0.245 | 0.284 | 0.214 | 0.154 | 0.0335 | 0.0524 | 0.064 | 0.0624 | 0.115 | 0.826 | 0.893 | 0.89 | 0.878 | 0.413 | 0.511 | 0.534 | 0.55 | 0.554 | 0.581 | 0.583 | 0.539 |
| CS(=O)(=O)c1ccc(C(=O)Nc2ccc(Cl)c(-c3ccccn3)c2)c(Cl)c1 [Vismodegib (GDC-0449)] | 0.11 | 0.072 | -0.091 | -0.101 | 0.0775 | 0.075 | 0.0248 | 0.00134 | 0.089 | 0.121 | 0.101 | -0.0572 | -0.253 | -0.16 | -0.186 | -0.299 | 0.055 | 0.116 | 0.202 | 0.219 | 0.117 | 0.138 | 0.194 | 0.297 | – | – | – | – | – | – | – | – |
| COc1c(C)cnc(Cn2cnc3c(Cl)nc(N)nc32)c1C | 0.137 | 0.0945 | 0.017 | -0.0336 | 0.935 | 0.979 | 0.986 | 0.987 | -0.00355 | 0.0266 | -0.0608 | -0.277 | 0.0172 | 0.0454 | 0.0061 | -0.105 | -0.00351 | 0.0579 | 0.0581 | 0.132 | 0.949 | 0.985 | 0.988 | 0.989 | – | – | – | – | – | – | – | – |
| Nc1nc(Cl)nc2c1ncn2[C@@H]1O[C@H](CO)[C@@H](O)[C@@H]1F [Clofarabine] | – | – | – | – | – | – | – | – | -0.085 | -0.0539 | -0.15 | -0.383 | 0.384 | 0.685 | 0.781 | 0.827 | 0.00886 | 0.0897 | 0.102 | 0.0953 | 0.925 | 0.961 | 0.977 | 0.985 | 0.51 | 0.568 | 0.575 | 0.586 | 0.872 | 0.923 | 0.943 | 0.959 |
| O=C1CN2Cc3c(ccc(Cl)c3Cl)N=C2N1 [Anagrelide] | 0.0875 | 0.0814 | 0.0131 | -0.134 | 0.102 | 0.0873 | -0.0302 | -0.00421 | -0.0185 | 0.0438 | -0.0392 | -0.302 | -0.0533 | 0.019 | 0.0156 | -0.0326 | 0.101 | 0.141 | 0.208 | 0.23 | 0.0939 | 0.117 | 0.178 | 0.243 | – | – | – | – | – | – | – | – |
| Cn1nnc2c(C(N)=O)ncn2c1=O [Temozolomide] | – | – | – | – | – | – | – | – | 0.0977 | 0.0337 | -0.0714 | -0.291 | 0.0972 | 0.055 | 0.0367 | -0.03 | 0.00136 | 0.0294 | 0.0193 | 0.0893 | -0.0214 | 0.119 | 0.126 | 0.194 | 0.398 | 0.513 | 0.538 | 0.549 | 0.493 | 0.527 | 0.53 | 0.509 |
